Source: the supplement of paper PMC6089552
Hit rate of the full screen: of about 3,200 compounds, about 300 (9.4%) showed activity. Only a selection was taken, and actives are over-represented in it overall.

Test system: A673/TR/shEF
Assay: cell viability (LOESS-normalised, relative to median of negative controls) (log2 ratio); higher = more viable cells (less compound effect), active = hit call of the paper (over 3 MAD below the median)
Details: treatment time: 72 h
Method in brief: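 A673/TR/shEF Ewing sarcoma cells (1,500 per well, 384-well plates) were grown with or without doxycycline to induce EWS-FLI1 shRNA knockdown, starting 24 h before compounds. Library compounds at two or more concentrations, with DMSO controls, were added for three days. Cell viability was read by CellTiter-Glo luminescence on an Envision reader, then LOESS-corrected per plate, divided by the median of negative controls and log2-transformed. Hits were wells at least three median absolute deviations from the median of all screened wells.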

[1] = 0.25 µM, library screen: screen1, EWS-FLI1 expression: high (no doxycycline)
[2] = 0.25 µM, library screen: screen1, EWS-FLI1 expression: low (doxycycline-induced shRNA knockdown)
[3] = 2.5 µM, library screen: screen1, EWS-FLI1 expression: high (no doxycycline)
[4] = 2.5 µM, library screen: screen1, EWS-FLI1 expression: low (doxycycline-induced shRNA knockdown)
[5] = 0.25 µM, library screen: screen2, EWS-FLI1 expression: high (no doxycycline)
[6] = 0.25 µM, library screen: screen2, EWS-FLI1 expression: low (doxycycline-induced shRNA knockdown)
[7] = 2.5 µM, library screen: screen2, EWS-FLI1 expression: high (no doxycycline)
[8] = 2.5 µM, library screen: screen2, EWS-FLI1 expression: low (doxycycline-induced shRNA knockdown)
[9] = 0.103 µM, library screen: screen3, EWS-FLI1 expression: high (no doxycycline)
[10] = 0.103 µM, library screen: screen3, EWS-FLI1 expression: low (doxycycline-induced shRNA knockdown)
[11] = 0.308 µM, library screen: screen3, EWS-FLI1 expression: high (no doxycycline)
[12] = 0.308 µM, library screen: screen3, EWS-FLI1 expression: low (doxycycline-induced shRNA knockdown)
[13] = 0.926 µM, library screen: screen3, EWS-FLI1 expression: high (no doxycycline)
[14] = 0.926 µM, library screen: screen3, EWS-FLI1 expression: low (doxycycline-induced shRNA knockdown)
[15] = 2.8 µM, library screen: screen3, EWS-FLI1 expression: high (no doxycycline)
[16] = 2.8 µM, library screen: screen3, EWS-FLI1 expression: low (doxycycline-induced shRNA knockdown)
[17] = 8.3 µM, library screen: screen3, EWS-FLI1 expression: high (no doxycycline)
[18] = 8.3 µM, library screen: screen3, EWS-FLI1 expression: low (doxycycline-induced shRNA knockdown)
[19] = 25 µM, library screen: screen3, EWS-FLI1 expression: high (no doxycycline)
[20] = 25 µM, library screen: screen3, EWS-FLI1 expression: low (doxycycline-induced shRNA knockdown)

Measured: cell viability (log2)

CC[C@H](CC[C@@H](C)[C@H]1CC[C@H]2[C@@H]3CC=C4C[C@@H](OC(C)=O)CC[C@]4(C)[C@H]3CC[C@]12C)C(C)C
inactive: [1] 0.121 | [2] 0.139 | [3] 0.109 | [4] 0.182

CCCCCCCCCCCCC(=O)N1CCCCC1CNC(=O)C(N)CCCCN (stereo not given)
inactive: [5] 0.125 | [6] 0.1 | [7] 0.117 | [8] 0.072

COc1ccc(CN2CCN(Cc3ccc(C)cc3)CC2)c(OC)c1OC
inactive: [1] 0.0669 | [2] 0.0696 | [3] 0.138 | [4] 0.00566

C=CCc1ccc(O)c(OC)c1
inactive: [1] 0.0882 | [2] 0.124 | [3] 0.127 | [4] 0.12

C=CCc1ccc(OC(=O)c2ccccc2)c(OC)c1
inactive: [1] 0.102 | [2] -0.0537 | [3] 0.111 | [4] 0.0334

N/C(=N\S(=O)(=O)Cc1ccccc1)Nc1nc2ccccc2o1
inactive: [1] 0.0883 | [2] 0.00923 | [3] 0.149 | [4] 0.031

COc1ccc2c(c1)CCC1=CC(=O)CCC12C (stereo not given)
inactive: [1] 0.119 | [2] 0.144 | [3] 0.0987 | [4] 0.126

OC[C@@H](O)[C@@H](O[C@@H]1O[C@H](CO)[C@@H](O)[C@H](O)[C@H]1O)[C@H](O)[C@@H](O)CO
inactive: [1] 0.117 | [2] 0.055 | [3] 0.143 | [4] 0.0198

NC(N)=NCCN1CCCCCCC1
inactive: [1] 0.086 | [2] 0.0896 | [3] 0.182 | [4] 0.105

[O-]n1ccccc1=S.[O-]n1ccccc1=S.[Zn+2]
active: [3] -0.205
inactive: [1] 0.17 | [2] 0.0708 | [4] 0.0604

O=C([O-])[O-].[Ca+2]
inactive: [5] 0.129 | [6] 0.105 | [7] 0.151 | [8] 0.0778

COc1ccc(CN2CCN(Cc3ccc(OC)c(OC)c3OC)CC2)cc1OC
inactive: [1] 0.061 | [2] 0.00924 | [3] 0.123 | [4] 0.0982

CC(C)N1C(=O)C(=C2C(=O)N(C)c3ccccc32)SC1=S
inactive: [1] 0.0638 | [2] 0.00946 | [3] 0.0618 | [4] 0.138

C[C@H]1C(=O)CC[C@@H]2[C@]1(C)CC[C@H]1[C@@]2(C)CC[C@@]2(C)[C@@H]3CC(C)(C)CC[C@]3(C)CC[C@]12C
inactive: [1] 0.031 | [2] 0.0462 | [3] 0.0143 | [4] 0.0816

O=c1c(O)c(-c2cc(O)c(O)c(O)c2)oc2cc(O)cc(O)c12
inactive: [1] 0.0195 | [2] 0.156 | [5] 0.118 | [6] 0.093 | [3] 0.0517 | [4] 0.0582 | [7] 0.111 | [8] 0.0599

COc1cc(O)c2c(=O)c(O)c(-c3ccc(O)c(O)c3)oc2c1
inactive: [1] -0.00867 | [2] 0.0259 | [3] 0.0453 | [4] 0.0969

O=c1c(O)c(-c2ccc(O)c(O)c2)oc2cc(O)cc(O)c12
active: 25 µM, library screen: screen1, EWS-FLI1 expression: high (no doxycycline) -1.43
inactive: 0.025 µM, library screen: screen1, EWS-FLI1 expression: high (no doxycycline) 0.22 | 0.025 µM, library screen: screen1, EWS-FLI1 expression: low (doxycycline-induced shRNA knockdown) 0.00571 | [1] 0.112 | [2] 0.018 | [5] 0.12 | [6] 0.0619 | [3] 0.108 | [4] 0.0969 | [7] 0.176 | [8] 0.00939 | 25 µM, library screen: screen1, EWS-FLI1 expression: low (doxycycline-induced shRNA knockdown) 0.0272

N#Cc1c2c(c(Nc3ccc(O)cc3)n3c1nc1ccccc13)CCC2
inactive: [1] 0.0182 | [2] 0.0391 | [3] 0.0659 | [4] 0.0482

CCOC(=O)c1c(C)cc(O)cc1O
inactive: [1] 0.0788 | [2] 0.0693 | [3] 0.0357 | [4] 0.0819

CC1=C(C(=O)OC2CCCC2)C(c2coc3ccccc3c2=O)C2=C(CC(C)(C)CC2=O)N1 (stereo not given)
inactive: [1] 0.0783 | [2] 0.0738 | [3] 0.145 | [4] 0.0146

C#CCN(C)CCCOc1ccc(Cl)cc1Cl
inactive: [5] 0.27 | [6] 0.097 | [7] 0.132 | [8] 0.147

C#CCN(C)Cc1ccccc1
active: [7] -1.76 | [8] -2.08
inactive: [1] 0.0858 | [2] 0.0954 | [5] 0.078 | [6] -0.0346 | [3] 0.175 | [4] 0.102

CN(C)CCN(Cc1ccccc1)c1ccccn1
inactive: [1] 0.0764 | [2] 0.111 | [3] 0.247 | [4] 0.229

COc1ccc(CN2CCN(Cc3ccc(OC)c(OC)c3OC)CC2)cc1Br
inactive: [1] 0.104 | [2] 0.0582 | [3] 0.0165 | [4] 0.0422

Cc1ccc(OCC(=O)N2CCC(C)CC2)c(C)c1
inactive: [1] 0.0605 | [2] 0.118 | [3] 0.14 | [4] 0.114

COc1ccc2c(c1)CCC1=CC(=O)CC[C@@]12C
inactive: [1] 0.0515 | [2] 0.00881 | [3] 0.19 | [4] 0.155

CC1C2C(CC3C4CC[C@@H]5CC(=O)CC[C@]5(C)C4CC[C@@]32C)OC12CC[C@@H](C)CO2 (stereo not given in full)
inactive: [1] 0.0621 | [2] 0.0593 | [3] 0.124 | [4] 0.0882

COCCN1C(=O)/C(=C\c2ccc(-c3ccc(Br)cc3)o2)SC1=S
inactive: [1] 0.0753 | [2] 0.00476 | [3] 0.101 | [4] 0.0615

Nc1nc(=O)c2nc(CNc3ccc(C(=O)N[C@@H](CCC(=O)O)C(=O)O)cc3)cnc2[nH]1
inactive: [1] 0.0181 | [2] 0.031 | [3] 0.0902 | [4] 0.0775

CN(Cc1cnc2nc(N)nc(N)c2n1)c1ccc(C(=O)N[C@@H](CCC(=O)O)C(=O)O)cc1
inactive: 0.025 µM, library screen: screen2, EWS-FLI1 expression: high (no doxycycline) 0.0134 | 0.025 µM, library screen: screen2, EWS-FLI1 expression: low (doxycycline-induced shRNA knockdown) 0.0597 | [9] -0.0597 | [10] 0.0506 | [6] 0.0894 | [12] 0.0568 | [14] 0.0108 | [8] 0.0271 | [16] 0.0377 | [18] 0.0521 | 25 µM, library screen: screen2, EWS-FLI1 expression: low (doxycycline-induced shRNA knockdown) 0.0873 | [20] 0.0291
active: [5] -0.406 | [11] -0.512 | [13] -0.53 | [7] -0.754 | [15] -0.711 | [17] -0.751 | 25 µM, library screen: screen2, EWS-FLI1 expression: high (no doxycycline) -0.743 | [19] -0.797

Nc1nc(N)c2nc(CNc3ccc(C(=O)N[C@@H](CCC(=O)O)C(=O)O)cc3)cnc2n1
inactive: [5] 0.137 | [6] 0.126 | [3] 0.122 | [4] 0.141 | [7] 0.123 | [8] 0.134
active: [1] -1.62 | [2] -0.186

CCCCCN(CCCCC)C(=O)C(CCC(=O)O)NC(=O)c1ccc(Cl)c(Cl)c1 (stereo not given)
inactive: [5] 0.131 | [6] 0.0648 | [7] 0.114 | [8] 0.0564

CN(Cc1cnc2nc(N)nc(N)c2n1)c1ccc(C(=O)N[C@H](CCC(=O)O)C(=O)O)cc1
inactive: [5] 0.209 | [6] 0.115 | [7] 0.0762 | [8] 0.165

O=C(O)CCC(NC(=O)c1ccccc1C(=O)O)C(=O)O (stereo not given)
inactive: [5] 0.0764 | [6] 0.0149 | [7] 0.157 | [8] 0.0718

CC(=O)O[C@H]1CC2(C)[C@@H](C[C@@H](O)[C@H]3[C@@]4(C)CC[C@@H](O)[C@@H](C)[C@@H]4CC[C@@]32C)/C1=C(/CCC=C(C)C)C(=O)O (stereo not given in full)
inactive: [5] 0.0714 | [6] 0.0604 | [7] 0.159 | [8] 0.0152

CC1CCC2(CO)CCC3(C)C(=CCC4C5(C)CCC(O)C(C)(C)C5CCC43C)C2C1C (stereo not given)
inactive: [1] 0.00774 | [2] -0.0265 | [3] 0.0749 | [4] 0.092

Cn1cnc2c(F)c(Nc3ccc(Br)cc3Cl)c(C(=O)NOCCO)cc21
inactive: [9] -0.0515 | [10] 0.111 | [11] -0.109 | [12] 0.0965 | [14] 0.113 | [16] 0.014 | [18] 0.0549 | [20] -0.089
active: [13] -0.189 | [15] -0.222 | [17] -0.293 | [19] -0.303

Cc1ccccc1CN1CCN(Cc2ccco2)CC1
inactive: [1] 0.12 | [2] 0.0129 | [3] 0.0799 | [4] -0.0931

Cc1ccc(CN2CCN(Cc3c[nH]c4ccccc34)CC2)cc1
inactive: [1] 0.0521 | [2] 0.0225 | [3] 0.104 | [4] 0.0231

CC(=O)c1cc2c(cc1O)OC(C)(C)C=C2
inactive: [1] 0.16 | [2] -0.0151 | [3] 0.126 | [4] 0.0912

CC(C(=O)O)N1C(=O)C(=Cc2cccnc2)SC1=S (stereo not given)
inactive: [1] -0.0281 | [2] 0.0107 | [3] 0.0923 | [4] -0.0695

CC(C(=O)O)N1C(=O)C(=Cc2ccccn2)SC1=S (stereo not given)
inactive: [3] 0.144 | [4] 0.106
active: [1] -2.05 | [2] -1.9

CC(C)N1C(=O)C(=Cc2ccccc2F)SC1=S
inactive: [1] 0.0965 | [2] 0.0324 | [3] 0.0812 | [4] -0.039

C=CC1=C(C)/C(=C/c2[nH]c(Cc3[nH]c(/C=C4\NC(=O)C(C)=C4C=C)c(C)c3CCC(=O)O)c(CCC(=O)O)c2C)NC1=O
inactive: [1] 0.0132 | [2] 0.0277 | [3] 0.0983 | [4] 0.128
